Only some compounds are listed: those with a hit (about 3.3% of all), similar ones and a draw of the others.
INS-1E GSIS act: GLuc luminescence reporter in INS-1E cells, primary screen for activators of glucose-dependent secretion of insulin | INS-1E GLuc reporter insulin secretion, 2-3 h | AID 743287, 2014 | 0.61% of 370,000 active | activation, % at 16.6 µM;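 active means lowest replicate activation of at least 40%, so every replicate reaches that level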;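 further: 0% = median of neutral control wells and 100% = median of IBMX positive control wells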
FGF22 binding: binders of human FGF22 protein, primary screen, FGF22 synaptogenesis inhibitor project, biophysical, thermal shift, single point; Fibroblast growth factor 22 (Homo sapiens), Q9HCT0; recombinant FGF22 thermal shift, SYPRO orange fluorescence; percent of sucrose octasulfate shift, DMSO zero; activity (Tm shift, normalised), % at 9.99 µM; 1.5% of 340,000 active; AID 651658, 2012;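 active means mean Tm shift, scaled 0 neutral to 100 positive control, at about 1.3% or above, every replicate too, limit read from the data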
Target sequence (Q9HCT0 whole entry, looked up): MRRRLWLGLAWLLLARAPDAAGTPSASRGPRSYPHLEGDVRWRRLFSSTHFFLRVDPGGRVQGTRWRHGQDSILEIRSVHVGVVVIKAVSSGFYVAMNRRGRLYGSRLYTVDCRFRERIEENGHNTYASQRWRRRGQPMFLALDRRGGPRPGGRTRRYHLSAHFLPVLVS
Casp6 inh: human caspase-6 inhibitors, primary screen, biochemical, VEID-R110 fluorescence, single point, set 2. purified caspase-6, Z-VEID-R110 cleavage fluorescence. 0.53% of 350,000 active. inhibition, % at 12.5 µM;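 active means mean inhibition across replicates at least about 35%, with every replicate also reaching that limit, limit read from the data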;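 further: 0% = median of neutral control wells and 100% = no fluorescence left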
Target sequence (P55212 24-179 limits assumed): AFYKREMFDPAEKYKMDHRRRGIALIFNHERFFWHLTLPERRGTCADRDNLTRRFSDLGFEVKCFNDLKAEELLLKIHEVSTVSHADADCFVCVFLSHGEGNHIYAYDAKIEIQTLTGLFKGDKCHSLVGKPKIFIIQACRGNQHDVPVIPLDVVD
Target sequence (P55212 194-293 limits assumed): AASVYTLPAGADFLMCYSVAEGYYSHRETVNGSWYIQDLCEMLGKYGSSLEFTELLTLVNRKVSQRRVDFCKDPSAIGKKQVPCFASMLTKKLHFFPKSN
ERAP1 inh: human ERAP1 aminopeptidase inhibitors, primary screen, biochemical, single point, plate reader; recombinant ERAP1, Leu-AMC fluorescence, 60 min; inhibition, % at 10.7 µM; AID 652197, 2013; Endoplasmic reticulum aminopeptidase 1 (Homo sapiens), Q9NZ08; 0.15% of 340,000 active;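 active means mean replicate inhibition of at least 30%, or all replicates individually reaching that 30% level; inactive means mean below 30% and not every replicate reaching it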;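 further: 0% = neutral control wells and 100% = L-leucinethiol positive control wells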
SIRT5 block: SIRT5 desuccinylase inhibitors, primary screen, biochemical, fluorescence imaging, single point, set 5; Purified SirT5, succinyl-peptide AMC, trypsin-coupled fluorescence; 1.1% of 330,000 active; inhibition, % at 15 µM; AID 652115, 2013; in the data active means inhibition above about 15%
Active calls of the source: *.

Cc1ccc(S(=O)(=O)N[C@@H]2CC[C@H](CC(=O)NCCCN(C)C)O[C@H]2CO)cc1 was read as INS-1E GSIS act 5.7, FGF22 binding 0.4 and SIRT5 block 0.9.
COCCNc1nc(N)c([N+](=O)[O-])c(NCC2CCCO2)n1 (stereo unspecified) was read as INS-1E GSIS act 54.0*.
For COc1ccc(CN(C)CC(=O)Nc2sc3c(c2C#N)CCC3)c(OC)c1 the results were INS-1E GSIS act 0.2, FGF22 binding 0.2, Casp6 inh -1.1, ERAP1 inh -1.5 and SIRT5 block 15.3*.
`COc1ccc(CC(=O)NC(C)c2nnc(SCC(=O)Nc3ccccc3)n2C)cc1` (stereo unspecified) gave INS-1E GSIS act 8.2, FGF22 binding 0.2, Casp6 inh 0.0, ERAP1 inh -2.7 and SIRT5 block 0.0.
`CC(CN1CCCCCC1)C(=O)NN` (stereo unspecified) gave INS-1E GSIS act 1.4, FGF22 binding 40.9, Casp6 inh -89.1, ERAP1 inh 1.6 and SIRT5 block -3.2.
Screening Cc1ccc2nc(NC3=NC(CC(=O)O)C(=O)N3)nc(C)c2c1 (stereo unspecified) returned INS-1E GSIS act 8.7, Casp6 inh 1.4, ERAP1 inh -8.2 and SIRT5 block 44.1*.
O=C(C[C@@H]1CC[C@@H]2[C@H](COC[C@H](O)CN2C(=O)c2ccncc2)O1)Nc1ccc(-c2ccccc2)cc1 was read as INS-1E GSIS act -13.8, FGF22 binding -0.7, Casp6 inh -1.4, ERAP1 inh 2.6 and SIRT5 block 1.0.
C[C@H](CO)N1C[C@H](C)[C@@H](CN(C)S(=O)(=O)c2ccc(Cl)cc2)OCCCC[C@H](C)Oc2ccc(N(C)C)cc2C1=O was read as INS-1E GSIS act 24.7.
`COC(=O)c1cc(S(=O)(=O)NCC2CCN(Cc3cc(C)ccc3C)CC2)c[nH]1` gave INS-1E GSIS act 54.5*, FGF22 binding 0.3, Casp6 inh -13.3, ERAP1 inh -0.5 and SIRT5 block 0.5.
COc1cc2c(cc1OC)-c1cc(N3CCc4ccccc43)nc(=O)n1CC2 was read as INS-1E GSIS act 42.8*, FGF22 binding -0.1, Casp6 inh -8.0, ERAP1 inh -0.5 and SIRT5 block -5.6.
For CCC(=O)N1[C@@H]2c3ccc(C4=CCCC4)c(=O)n3C[C@@H]2[C@@H](CO)[C@@H]1C(=O)NC1CCCC1 the results were INS-1E GSIS act 1.1, FGF22 binding 0.0, Casp6 inh 0.7, ERAP1 inh 2.7 and SIRT5 block 9.4.
Screening c1nc(N2CCOCC2)c2c3c(sc2n1)CCCC3 returned INS-1E GSIS act 40.6*, Casp6 inh -0.5, ERAP1 inh 2.6 and SIRT5 block 35.8*.
Screening Cc1cc(C)cc(NC(=O)c2ccc3c(c2)CCN3S(C)(=O)=O)c1 returned INS-1E GSIS act -10.0, FGF22 binding 0.0, Casp6 inh 0.1, ERAP1 inh -1.3 and SIRT5 block -1.4.
`CC(/C=N\N1CCN(Cc2ccc(C)cc2)CC1)=C\c1ccccc1` gave INS-1E GSIS act 10.0, FGF22 binding 43.8*, Casp6 inh -0.9, ERAP1 inh -1.6 and SIRT5 block -6.2.
Screening O=C(OCC(=O)c1c[nH]c2ccccc12)c1cc(Br)ccc1O returned INS-1E GSIS act 2.3, FGF22 binding 43.3*, Casp6 inh -1.3, ERAP1 inh 2.1 and SIRT5 block 2.6.
COc1ccc(CNC(=O)C(c2ccncc2)N(C(=O)Cc2cccs2)c2ccccc2)cc1 (stereo unspecified) was read as INS-1E GSIS act -21.1, FGF22 binding 0.0, Casp6 inh -1.4, ERAP1 inh -3.6 and SIRT5 block -2.0.
N#Cc1ccsc1NC(=O)CSc1nncs1 was read as INS-1E GSIS act 4.5, FGF22 binding -0.2, Casp6 inh 5.0, ERAP1 inh 0.5 and SIRT5 block 14.9.
Screening CCn1c(SCC(=O)N/N=C(\C)c2ccncc2)nnc1-c1ccccc1 returned INS-1E GSIS act 3.7, FGF22 binding 0.2, Casp6 inh -1.2, ERAP1 inh 0.5 and SIRT5 block 0.2.
O=[N+]([O-])c1ccc(C(O)CNC(=S)Nc2ccccc2)cc1 (stereo unspecified) was read as INS-1E GSIS act 3.0, FGF22 binding 1.0, Casp6 inh -2.4, ERAP1 inh -0.2 and SIRT5 block 1.2.
COc1ccccc1C(=O)COC(=O)CN1C(=O)NC2(CCCC2)C1=O was read as INS-1E GSIS act -4.4, FGF22 binding -0.4, Casp6 inh 2.2, ERAP1 inh -0.9 and SIRT5 block 0.6.
`CCCC(=O)C1=C(N2CCCCC2)CC(C)(C)C(C(=O)OC)C1=O` (stereo unspecified) gave INS-1E GSIS act 6.5, FGF22 binding 0.0, Casp6 inh -2.0, ERAP1 inh 1.6 and SIRT5 block -3.5.
`Cc1nc2ccc(NS(=O)(=O)c3ccc(F)cc3F)cc2s1` gave INS-1E GSIS act -3.6, FGF22 binding -0.2, Casp6 inh 2.9, ERAP1 inh 2.9 and SIRT5 block -1.2.
For COCC(=O)N1C[C@@H](C)[C@H](OC)CN(C)C(=O)c2cc(NC(=O)Nc3cccc(F)c3)ccc2OC[C@H]1C the results were INS-1E GSIS act -17.3, FGF22 binding -0.3, Casp6 inh -1.1, ERAP1 inh -2.9 and SIRT5 block 1.0.
For O=C(c1cnccn1)N1CC(=O)N2[C@H](C1)[C@@H](c1ccc(-c3ccccc3)cc1)[C@@H]2CO the results were INS-1E GSIS act 5.8, Casp6 inh -0.8, ERAP1 inh 0.8 and SIRT5 block -3.7.
For CC(C)CC(=O)Nc1ccc(-c2nc3ccccc3c(=O)o2)cc1 the results were INS-1E GSIS act -19.0.
C[C@H](CO)N1C[C@H](C)[C@@H](CN(C)C(=O)NC2CCCC2)Oc2ncc(-c3ccc(F)cc3)cc2C1=O was read as INS-1E GSIS act -7.4, FGF22 binding -0.3, Casp6 inh 1.5 and ERAP1 inh -1.7.
`O=C(CSC1CC(=O)N(c2ccc(C(=O)O)cc2)C1=O)Nc1ccc(Cl)cc1` (stereo unspecified) gave INS-1E GSIS act -6.7, ERAP1 inh -1.5 and SIRT5 block 17.8*.
For CC(NC(=O)Cn1cccc1C(=O)c1ccccc1)c1ccc2c(c1)OCCO2 (stereo unspecified) the results were INS-1E GSIS act -14.7, FGF22 binding 43.2*, ERAP1 inh -3.8 and SIRT5 block 0.6.
`COC(=O)[C@]12CCCCC=C1N(Cc1ccc(Cl)cc1Cl)C(=O)[C@H](CC(=O)NCc1cccc(C(F)(F)F)c1)C2` gave INS-1E GSIS act 13.7, FGF22 binding 1.5*, Casp6 inh -3.0, ERAP1 inh 0.4 and SIRT5 block 19.5*.

Assay outcomes: PubChem BioAssay, Broad Institute
